Data on 40 sequences can be found in the supplement of paper PMC6555819.

One assay has as its system FXR:RXRa (NR concentration 270 nM, RXRa partner concentration 90 nM). The assay is described as follows: PBM binding z-score (relative to random genomic background probes); higher = stronger binding; sequences stand for … in GC…GCGATTGACAGCGTAGAATGAAGG
The method, boiled down: (§1)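 Each nuclear receptor dimer, without ligand, was incubated for 1 h on custom Agilent 4×180K protein-binding microarrays. Binding was detected with antibodies against each partner (one per run), and scanned fluorescence was regression-normalized. The binding z-scores are referenced to random human genomic background probes.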
In turn, CCCACTGGGGCATAAGGTTACCATAAGCCAGCCC showed a PBM binding z-score of 0.325.
On the same count and under the same terms, the figure for GCTTACGGGTCAAACGTTATAGCATGAATAGAAT is 6.35; for TCTCGGATGACACGAAGGTCAGAGCTTTCCAGAG it is 2.3.
On the same count and under the same terms, the figure for ATCTCTAGGTAAAATTTCAGTGAATCCCGAGGAT is 0.303; for CATACAGGGTCAGCTAGGCGAGAGTAGGGACGGC it is 4.5.
Still for that read-out and setting: the figure for GAAACGAGGGCAAGTTGATAGCAGAGTTTGATGG is 1.07; for GCATATAGGTAATACAAGGTGAAAATCCGATTGT it is 0.325.
For the sequence CCTAGTTGGTCAGGAGGTCAGACACCGGATATGA, the PBM binding z-score was 2.18.
Same read-out and setting: to CCTTACGGCTCACGAGGTTATAGCACGACGAGCG belongs 0.307.
The same measure, in the same setting: the figure for CCTCGGAGGAGAACAGGAGGTCAGAGCTGCCAGA is 1.12; for TAGCCTTGGTCATGCGGGCCAGTATAGTGTCGGC it is -0.908.
AGAATGAGTTTACCAAAGATCAGGGAAACGCTTG: the PBM binding z-score was -0.512.
As for ACTCGGAGGACAAAGGTCTGAGCTACGCCAGTGA, the PBM binding z-score was -0.108.
Same read-out and setting: to TTACCAAGGGGAAAGGTCGTTGATGCACGCCTTG belongs 1.39.
Consider CCTACTGGGCCACGAATGGTCATTGATTCAGTGA, for which the PBM binding z-score is -0.465.
Still for that read-out and setting: to CGTCAAAGTTCAACTAAGGAAACGTAAAGCACGC belongs 7.38; to TCTTGTAGATCAAGGAGGTTAAGAAAGCCTGAGT, 0.502; to AATACAGGGTCACTAGGACAGAGTAGGTACGAAT, 6.09.
Same read-out and setting: to GTTCGGAGGACAAGGTCAGAGCTTTGTCCGTAGA belongs 1.57.
Still for that read-out and setting: the figure for TGAATGAGGTTAAAGATCAGGTAACGTGGCGTCG is 3.32.
The sequence AATACAGGGTCACTAGGCCAGATTAGGTACGAAT came in with a PBM binding z-score of 6.03.
Still for that read-out and setting: the figure for GCAGACAGGTGTAACGCAGGTAACTCAGGGTGGC is -0.697; for CTACCAAGGTGAACAAGGTCGCTGATTACTATTC it is 1.1; for CTTAGCAGGCCAGGGTCACTCAAGCATTTCGCTT it is 2.22.
Same read-out and setting: to CCTACTGAGCCATTCAGAGGTCATTGATCATATG belongs 2.84; to GGAAAGAGGGCAAGTTGATAGCAGAGTTTGATGG, 1.6; to ATCTCTAGGTAACAAGTTCAGTGGAAGAGAGGAC, 0.589.
Still for that read-out and setting: to TCTCGGCGGACACGAAAGGTCAGAGCTCGACATC belongs 1.93; to CCTTACTGGTCACTGACAGGTTATAGCATTTGGA, 0.509.
The sequence CGACCAAGGTCAGCAGGTCAGTGAAAGCGACGTG gave a PBM binding z-score of 5.71.
Still for that read-out and setting: to TCTTGTAGATCAACAGAGGTTAAGAAAGTGCGCT belongs 0.849; to CCTAGTTGGTCAAGGTCACACTCGCTATAGGTAC, 3.95; to CAAACTAGGTCAAGAGATCAAAGTCCGCTTCCCG, 3.4.
CTACTAAGGTGAACAAGGTCGTTGATTACTATTC came in with a PBM binding z-score of 1.84.
CGTCCAAGGTCAAGGCCAGTGAAAGAGACTCGAA returned a PBM binding z-score of 7.2.
The sequence ATCTCTGGGTAAGACTCAGTTCAGTGAAGAACGC had a PBM binding z-score of 0.0881.
Same read-out and setting: the figure for GCTAGTTGGTCAGTAAAAGGACACACACCGGTCG is -0.0634.
Same read-out and setting: to CCGACTGGGCCAAAAAGGTCATTGATGCCGATAA belongs 3.41; to TAGCCTAGGTCATTCAGGGGCCAGGATAGAAAGC, 4.96.
Same read-out and setting: the figure for GCGACTGGGGCAGCAGCAGGTTACCATAACTTAA is -0.536.

The next assay deals with LXRa:RXRa (NR concentration 270 nM, RXRa partner concentration 90 nM). The description is as above. The gist of the method:
as §1
Sequence CCCACTGGGGCATAAGGTTACCATAAGCCAGCCC yielded a PBM binding z-score of 1.44.
On the same count and under the same terms, to GCTTACGGGTCAAACGTTATAGCATGAATAGAAT belongs 4.13; to TCTCGGATGACACGAAGGTCAGAGCTTTCCAGAG, 1.55.
The same measure, in the same setting: the figure for ATCTCTAGGTAAAATTTCAGTGAATCCCGAGGAT is 0.0302.
Sequence CATACAGGGTCAGCTAGGCGAGAGTAGGGACGGC registered a PBM binding z-score of 2.84.
For the sequence GAAACGAGGGCAAGTTGATAGCAGAGTTTGATGG, the PBM binding z-score was 0.537.
On the same count and under the same terms, the figure for GCATATAGGTAATACAAGGTGAAAATCCGATTGT is 1.44.
Same read-out and setting: to CCTAGTTGGTCAGGAGGTCAGACACCGGATATGA belongs 2.3.
Still for that read-out and setting: to CCTTACGGCTCACGAGGTTATAGCACGACGAGCG belongs 0.723; to CCTCGGAGGAGAACAGGAGGTCAGAGCTGCCAGA, 1.8; to TAGCCTTGGTCATGCGGGCCAGTATAGTGTCGGC, -1.14.
Regarding AGAATGAGTTTACCAAAGATCAGGGAAACGCTTG, the PBM binding z-score was 2.97.
Same read-out and setting: to ACTCGGAGGACAAAGGTCTGAGCTACGCCAGTGA belongs -0.415; to TTACCAAGGGGAAAGGTCGTTGATGCACGCCTTG, 1.85.
The same measure, in the same setting: to CCTACTGGGCCACGAATGGTCATTGATTCAGTGA belongs -0.465.
The same measure, in the same setting: to CGTCAAAGTTCAACTAAGGAAACGTAAAGCACGC belongs 6.47; to TCTTGTAGATCAAGGAGGTTAAGAAAGCCTGAGT, 0.513.
The sequence AATACAGGGTCACTAGGACAGAGTAGGTACGAAT had a PBM binding z-score of 5.02.
On the same count and under the same terms, to GTTCGGAGGACAAGGTCAGAGCTTTGTCCGTAGA belongs 1.48; to TGAATGAGGTTAAAGATCAGGTAACGTGGCGTCG, 2.73; to AATACAGGGTCACTAGGCCAGATTAGGTACGAAT, 5.16.
Same read-out and setting: the figure for GCAGACAGGTGTAACGCAGGTAACTCAGGGTGGC is -0.644; for CTACCAAGGTGAACAAGGTCGCTGATTACTATTC it is 1.05.
Same read-out and setting: to CTTAGCAGGCCAGGGTCACTCAAGCATTTCGCTT belongs 1.69.
CCTACTGAGCCATTCAGAGGTCATTGATCATATG: the PBM binding z-score was found to be 4.67.
The same measure, in the same setting: the figure for GGAAAGAGGGCAAGTTGATAGCAGAGTTTGATGG is 1.58; for ATCTCTAGGTAACAAGTTCAGTGGAAGAGAGGAC it is 0.744.
The same measure, in the same setting: to TCTCGGCGGACACGAAAGGTCAGAGCTCGACATC belongs 3.18.
The same measure, in the same setting: to CCTTACTGGTCACTGACAGGTTATAGCATTTGGA belongs 0.779; to CGACCAAGGTCAGCAGGTCAGTGAAAGCGACGTG, 3.43.
TCTTGTAGATCAACAGAGGTTAAGAAAGTGCGCT returned a PBM binding z-score of 3.72.
Still for that read-out and setting: the figure for CCTAGTTGGTCAAGGTCACACTCGCTATAGGTAC is 3.53; for CAAACTAGGTCAAGAGATCAAAGTCCGCTTCCCG it is 2.88; for CTACTAAGGTGAACAAGGTCGTTGATTACTATTC it is 1.76.
Same read-out and setting: to CGTCCAAGGTCAAGGCCAGTGAAAGAGACTCGAA belongs 5.21.
Still for that read-out and setting: the figure for ATCTCTGGGTAAGACTCAGTTCAGTGAAGAACGC is 0.209.
For the sequence GCTAGTTGGTCAGTAAAAGGACACACACCGGTCG, the PBM binding z-score was -0.0918.
Same read-out and setting: the figure for CCGACTGGGCCAAAAAGGTCATTGATGCCGATAA is 4.25.
The same measure, in the same setting: the figure for TAGCCTAGGTCATTCAGGGGCCAGGATAGAAAGC is 3.81.
For the sequence GCGACTGGGGCAGCAGCAGGTTACCATAACTTAA, the PBM binding z-score is -0.657.
